From PubChem
Only some compounds are listed: those with a hit (about 2.6% of all), similar ones and a draw of the others.
Cruzain inh Det: qHTS Assay for Promiscuous and Specific Inhibitors of Cruzain (with detergent); AID 1478, 2009; Potency, µM, actives largely listed as inhibitors; Cruzipain (Trypanosoma cruzi), P25779; purified cruzain, Z-FR-AMC fluorescence, 0.01% Triton; hit rate 0.43% among 200,000; note: nearly all actives have a fitted effect of over 40% in size
Target sequence (P25779 123-467 limits assumed): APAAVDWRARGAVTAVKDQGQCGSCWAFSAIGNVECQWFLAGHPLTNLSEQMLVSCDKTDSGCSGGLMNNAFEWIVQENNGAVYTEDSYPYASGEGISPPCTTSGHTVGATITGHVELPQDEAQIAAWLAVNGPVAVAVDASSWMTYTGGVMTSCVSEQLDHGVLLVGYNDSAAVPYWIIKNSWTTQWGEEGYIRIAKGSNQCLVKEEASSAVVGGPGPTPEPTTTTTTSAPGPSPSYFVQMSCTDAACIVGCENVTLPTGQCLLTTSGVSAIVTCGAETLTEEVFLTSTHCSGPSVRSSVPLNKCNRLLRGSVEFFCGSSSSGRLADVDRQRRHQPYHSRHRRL
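15 min RT preincubation of 1.5 nM cruzain with compound, then 2 uM Z-FR-AMC added; kinetic AMC fluorescence, 60 s delta. Triton X-100 0.01%, pH 5.5.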
Cruzain inh noDet: qHTS Assay for Promiscuous and Specific Inhibitors of Cruzain (without detergent); purified cruzain, Z-FR-AMC fluorescence, no detergent; Potency, µM, actives largely listed as inhibitors; hit rate 2.3% among 200,000; AID 1476, 2009; Cruzipain (Trypanosoma cruzi), P25779; note: nearly all actives have a fitted effect of over 40% in size
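Purified cruzain at 1.5 nM, pre-incubated 15 min with compound at room temperature in 100 mM sodium acetate pH 5.5, 5 mM DTT, 0.00005% Triton X-100. Reaction started with 2 uM Z-FR-AMC; AMC fluorescence increase over 60 s gives rate.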
Hits are given with their value; . = inactive; ? = inconclusive. Calls come from the whole dose curve; as a rule, active = well fitted curve in the direction sought with a large enough effect; inconclusive = small, poorly fitted or top-dose-only effect, or another doubt; inactive = no such curve, though single readings can be large; an effect the other way counts as inactive or inconclusive.

SMILES	Cruzain inh Det	Cruzain inh noDet
Cn1c(SCc2ccc(F)cc2)nc2ccc(C(=O)NCc3cccc(Cl)c3)cc21	.	.
COC(=O)C/C=C1\c2ccc3c(c2[C@@H](OC)[C@@H]1C)OCO3	.	.
Cc1cc(C)cc(NC(=O)C(=O)NCC(c2cccnc2)N2CCc3ccccc32)c1 (stereo not given)	.	.
NCC(=O)Nc1ccccc1	.	.
COc1cc2oc(=O)cc(-c3cccc(-c4ccc(C(F)(F)F)cc4)c3)c2c(OC)c1OC	.	.
Cc1cc(C)c(S(=O)(=O)NCc2ccc3c(c2)CCN3C(=O)c2ccccc2)c(C)c1	.	.
COc1cc(OC)c2c(-c3cccc(-c4ccc(N(C)C)cc4)c3)cc(=O)oc2c1	.	32µM
COc1ccc(CNC(=O)CCCN2C(=O)COc3ccc(C)cc32)cc1	.	?
O=C(CNC(=O)c1cccs1)OCC(=O)c1ccc2ccccc2c1	?	.
Clc1ccc2oc(-c3cccnc3NCc3ccccc3)nc2c1	.	.
O=C(Cn1cnc2cc([N+](=O)[O-])ccc2c1=O)Nc1ccc2c(c1)CCC2	.	15.8µM
COc1ccc(CNC(=O)C(C)N2Cc3ccccc3C2=O)cc1 (stereo not given)	.	.
COc1ccc(CCNC(=O)CCn2c(=O)c3ccccc3n(Cc3cc(C)ccc3C)c2=O)cc1OC	.	.
COc1ccc2[nH]cc(CCNc3ncncc3-c3cccc(C#N)c3)c2c1	.	.
Cc1sc2ncn(CC(=O)Nc3ccc(F)cc3Cl)c(=O)c2c1S(=O)(=O)N1CCN(c2ncccn2)CC1	.	.
CCOC(=O)C1=C(CN2CCN(c3cc(C)ccc3C)CC2)NC(=O)NC1c1ccc(Cl)cc1 (stereo not given)	.	.
CC(C)(CO[C@H]1C[C@H]2CC[C@@]1(C)C2(C)C)[N+](=O)[O-]	.	.
CC(C)C[C@@H](CC(=O)N[C@@H](CCC(=O)O)CC(=O)O)NC(=O)[C@@H]1CCCC[C@H]1NC(=O)C[C@@H](NC(=O)C[C@H](Cc1c[nH]c2ccccc12)NC(=O)[C@@H]1CNCC[C@H]1N)C(C)C	.	.
COc1ccc(Cl)cc1NC(=O)c1nc(S(C)(=O)=O)ncc1N(Cc1ccc(C)cc1)Cc1ccco1	.	?
COc1ccc(-c2nsc(NC(=O)c3oc4cc(C)c(C)cc4c3C)n2)cc1	.	.
COc1ccc(CNC(=O)CN2C(=O)C3CCCN3c3ncc(Cl)cc32)cc1 (stereo not given)	.	.
Cc1sc2nc(CN3CCCCC3)nc(Cl)c2c1C	.	.
Cc1ccccc1-c1cc(C(=O)Nc2nc3c(s2)CCCC3)c2ccccc2n1	.	?
CC(C)CC(=O)Nc1cc([N+](=O)[O-])ccc1Cl	.	.
Cc1nnc(SCC(=O)N2CC(=O)Nc3ccccc32)n1C	.	.
SMILES	Cruzain inh Det	Cruzain inh noDet
N#Cc1cccc(NC(=O)CSc2ccc3c4c(cccc24)C(=O)c2ccccc2-3)c1	.	10µM
O=C(COc1ccc2ccccc2c1)Nc1nc2ccccc2[nH]1	.	25µM
CCOc1ccc(NC(=O)C2CC(=O)NC(=Nc3ccc(Cl)c(Cl)c3)S2)cc1 (stereo not given)	?	10µM
COc1ccccc1-n1c(SCC(=O)c2ccc(O)cc2O)nc2cc([N+](=O)[O-])ccc21	.	12.6µM
O=C(Nc1ccc2nc(SCC(=O)N3CCOCC3)sc2c1)c1cccc(Cl)c1	.	?
COc1cccc(C2CC(=O)N3CN(C4CCCCC4)CSC3=C2C#N)c1 (stereo not given)	28.2µM	.
COC(=O)c1cc(NC(=O)c2cccc(C(F)(F)F)c2)c(=O)oc1C/C=N/OCc1cccc(Cl)c1Cl	.	0.79µM
COc1ccc2c(Sc3ccccc3)c(C(=O)N3CCC(C)CC3)[nH]c2c1	.	?
Cc1ccc(NC(=O)c2ccc(-c3ccccc3)s2)cc1	.	13µM
C=CCn1c(SCC(=O)N2CC(=O)Nc3ccccc32)nc2scc(-c3cccs3)c2c1=O	.	10µM
Cc1ccc(Nc2c(-c3ccc(N(C)C)cc3)nc3ccccn23)cc1	.	.
CCOC(=O)c1ccc(N2C(=O)c3[nH]nc(-c4ccc(C)cc4)c3C2c2ccc(O)cc2)cc1 (stereo not given)	.	?
COc1ccc(CNC(=O)c2ccc3c(c2)N(Cc2ccccc2)C(=O)c2ccccc2S3(=O)=O)cc1	.	?
Cc1ccc(C(=O)NCC(=O)OC(C)C(=O)NCCC2=CCCCC2)cc1C (stereo not given)	22µM	?
CCN(CC)c1ccc(/C=N/NS(=O)(=O)c2ccc(C)c([N+](=O)[O-])c2)cc1	.	.
COc1cc(NC(=O)CN2c3ccccc3S(=O)(=O)c3ccccc32)cc(OC)c1	.	?
CCCn1c(-c2ccc(F)cc2)nc2c(NCCCCN3CCCC3)nc(C)nc21	.	.
O=c1c(-c2cccc(F)c2)nc2cncnc2n1Cc1ccccc1	.	.
CCCCn1c(=O)c(C(=O)c2ccccc2)nc2ccccc21	.	.
O=C(Nc1ccc(N2CCCC2)c(Cl)c1)c1cccc(-c2cc3ccccc3oc2=O)c1	.	4µM
CC1=CC(C)(C)n2c(O)c(C3=NC(=S)NC3=O)c3cc(OC(=O)c4cccc5ccccc45)cc1c32	.	3.16µM
C=CCSc1n[nH]c2nc3c(c(=O)n12)C1(CCCC1)Cc1ccccc1-3	.	10µM
COc1ccc(CC(=O)N(Cc2nc(-c3ccc(C)cc3)no2)C(C)C)cc1	.	.
Cc1cc(O)c(C(C)C)cc1CN1CCCCC1	.	.
COc1cccc(CNC(=O)c2cc(-c3ccc(Cl)cc3)n[nH]2)c1	.	.
SMILES	Cruzain inh Det	Cruzain inh noDet
O=C(CSc1nc2ccccc2o1)N1c2ccccc2Sc2ccccc21	.	?
O=C(NN1C(=O)c2cc(Br)ccc2NC1c1ccccc1Cl)c1ccncc1 (stereo not given)	.	.
CCOc1ccc(C(=O)Nc2ccc(NC(=O)c3cccs3)cc2)cc1[N+](=O)[O-]	.	7.94µM
Cc1cc(C)c(S(=O)(=O)NCCc2sc3nc(-c4ccc(F)cc4)nn3c2C)c(C)c1	.	.
CC(C)c1ccc(CNc2nc(-c3ccco3)nn2S(=O)(=O)c2ccc3ccccc3c2)cc1	.	10µM
Cc1ccc(S(=O)(=O)CCC(=O)OCC(=O)c2c[nH]c3ccccc23)cc1	.	20µM
O=C(CSc1nc2ccc(NC(=O)CSc3nnnn3-c3ccccc3)cc2s1)Nc1ccccc1	.	5.01µM
COc1ccc(N(Cc2ccccc2)S(=O)(=O)c2cccc(C(=O)NC3=NCCS3)c2)cc1	.	25.1µM
CCCNc1cc(C)c(C#N)c2nc3ccccc3n12	.	.
C[C@H]1C2C=C[C@H]1[C@@H](C(=O)O)[C@@H]2c1c2ccc(=O)c(O)c-2oc2c(O)c(O)ccc12	.	.
CC(=O)NCC(=O)OCC(=O)c1ccc(C)cc1	.	.
O=C(/C=C/Nc1ccc(F)c(F)c1)c1ccc(Br)cc1	.	25µM
Cc1ccc(CNc2ncccc2-c2nc3cc(Cl)ccc3o2)cc1	.	10µM
COc1cc2c(cc1NC(=S)Nc1cccc3ccccc13)oc1ccccc12	.	10µM
CC(C)CCNC(=O)[C@H](CC(C)C)NC(=O)[C@H]1O[C@@H]1C(=O)O	0.1µM	0.1µM
C[C@@]12C[C@H](O)C3[C@H](CCC4=CC(=O)CC[C@]43C)[C@H]1CC[C@@H]2c1csc(N)n1 (stereo not given in full)	.	.
COc1ccc(C(C)NC(=O)c2ccccc2)cc1 (stereo not given)	.	.
